Assay outcomes as filed in PubChem BioAssay.
Most compounds without a hit are left out; they make up all but 11% or so of the library.
VDR inh = Inhibitors of the vitamin D receptor (VDR): qHTS; VDR-SRC2-3 peptide fluorescence polarization, 2 h; Potency, µM, inactives show max response, negative = inhibition, actives largely listed as inhibitors; 0.93% of 400,000 active; note: % is set by controls: 0 for no effect and ±100 for the full control effect
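Fluorescence polarization assay measuring small-molecule disruption of VDR binding to the coregulator peptide SRC2-3. Compounds were pin-transferred (23 nl) into the reagent mix and incubated 2 h at room temperature before reading.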
BAZ2B inh = qHTS Assay for Inhibitors of BAZ2B | Potency, µM (doses to about 114 µM), without a hit: top-dose activity change, negative = inhibition, usual class: inhibitors | Bromodomain adjacent to zinc finger domain protein 2B (Homo sapiens), Q9UIF8 | 4.4% of 360,000 active | AlphaScreen BAZ2B-H3K14Ac peptide displacement | AID 504333, 2011; note: % is set by controls: 0 for no effect and ±100 for the full control effect; nearly all actives have a fitted effect of over 60% in size
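AlphaScreen displacement: compounds (up to 110uM) incubated 30 min at room temperature with a preformed 50 nM BAZ2B/50 nM biotinylated H3K14Ac peptide complex in PBS pH 7.4 with Tween-20. Donor and acceptor beads at 10 ug/mL final added, 20 min light-protected before reading.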
PLK1 PBD inh = qHTS for Inhibitors of PLK1-PDB (polo-like kinase 1 - polo-box domain): Primary Screen | Serine/threonine-protein kinase PLK1 (Homo sapiens), P53350 | Plk1 PBD binding of FITC phosphopeptide, fluorescence polarization | Potency, µM, inactives show max response, negative = inhibition, usual class: inhibitors | 2.8% of 360,000 active | AID 720504, 2013; note: series mostly up to about 57 µM; % is set by controls: 0 for no effect and ±100 for the full control effect; nearly all actives have a fitted effect of over 65% in size
G9a block = qHTS Assay for Inhibitors of Histone Lysine Methyltransferase G9a. Histone-lysine N-methyltransferase EHMT2 (Homo sapiens), Q96KQ7. G9a H3K9 monomethylation, AlphaScreen, 2 h. Potency, µM (top dose mostly 102 µM), for inactives: top-dose activity, negative = inhibition, actives largely listed as inhibitors. 8.8% of 350,000 active; note: % is set by controls: 0 for no effect and ±100 for the full control effect; nearly all actives have a fitted effect of over 75% in size
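Methyltransferase reactions run at room temperature for 2 h (20 nM enzyme, 500 nM biotin-H3K9 peptide, 20 uM SAM) after a 15 min compound preincubation; product detected by AlphaScreen beads and anti-H3K9me1 antibody.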
HP1b chromo inh = HTS for Inhibitors of HP1-beta Chromodomain Interactions with Methylated Histone Tails | Chromobox protein homolog 1 (Homo sapiens), P83916 | 0.56% of 390,000 active | AlphaScreen HP1-beta / biotin-H3K9me3 peptide binding | Potency, µM (top dose mostly 114 µM), for inactives: top-dose activity change, negative = inhibition, actives largely listed as inhibitors; note: nearly all actives have a fitted effect of over 70% in size
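AlphaScreen: HP1-beta (50 nM) preformed 30 min with biotin-H3(1-18)K9me3 peptide (50 nM) in PBS pH 7.4, 0.01% Tween-20. Compound added for 30 min at RT, then streptavidin donor/nickel chelate acceptor beads (10 ug/mL) for 30 min.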
JMJD2A Tudor inh = qHTS Assay for Inhibitors of JMJD2A-Tudor Domain; Lysine-specific demethylase 4A (Homo sapiens), O75164; AlphaScreen JMJD2A-Tudor / H3K4me3 peptide binding; Potency, µM (doses to about 114 µM), without a hit: at the highest dose activity change, negative = inhibition, hits mostly inhibitors; 4.4% of 390,000 active; note: % is set by controls: 0 for no effect and ±100 for the full control effect; nearly all actives have a fitted effect of over 50% in size
Starred values were filed as active, the others as inactive; u = inconclusive; x = not tested or not shown; [ ] = remark or other dose. Calls come from the whole dose curve; as a rule, active = well fitted curve in the direction sought with a large enough effect; inconclusive = small, poorly fitted or top-dose-only effect, or another doubt; inactive = no such curve, though single readings can be large; an effect the other way counts as inactive or inconclusive. Potency is the fitted concentration of half-maximal effect.

SMILES | VDR inh | BAZ2B inh | PLK1 PBD inh | G9a block | HP1b chromo inh | JMJD2A Tudor inh
NC(=O)NC(=O)COC(=O)c1ccc2c(c1)C(=O)N(Cc1ccccc1)C2=O | u | -10% | -1% | -5% | 22% | -14%
O=C(c1ccc(-c2ccccc2)cc1)N1CCN(Cc2ccccn2)CC1 | -12% | u | -7% | 40µM* | 13% | u
CCN(C(=O)COC(=O)/C=C/c1cccc([N+](=O)[O-])c1)c1c(N)n(Cc2ccccc2)c(=O)[nH]c1=O | -21% | 13% | -2% | u | 32% | -3%
COC(=O)[C@]1(Cc2ccccc2)N[C@H](c2ccc(-c3ccc4c(c3)OCO4)cc2)[C@@H]2C(=O)N(C)C(=O)[C@@H]21 | 3% | 4% | -3% | 5%[2.33 µM] | 16% | -33%
COc1ccc(C(=O)/C=C/c2ccc(OC)cc2OC)c(O)c1 | -8% | u | -11% | u | -19% | 18µM*
CCCCCCCCNS(=O)(=O)CCNCc1ccccc1OC | 6% | x | 0% | x | 37% | -8%
COCCN1C(=O)C(O)=C(C(=O)c2ccco2)C1c1cccc(Oc2ccccc2)c1 (stereo not drawn) | 2% | -14% | -7% | u | 5% | u
Cc1scc(-c2n[nH]c(=S)n2C(C)c2ccccc2)c1C (stereo not drawn) | -4% | u | -4% | 2µM* | 16% | 79µM*
COc1cc2c(cc1OC)CN(Cc1cc(=O)oc3c(C)c(C)ccc13)CC2 | -15% | -25% | -12% | 25µM* | 22% | -30%
Cc1ccc(Cn2cnc3c(cnn3-c3ccc(F)cc3)c2=O)cc1 | 9% | -4% | 2% | -28% | 46% | -2%
Cn1cccc1Cc1nnc(SCC(=O)NCc2ccco2)n1-c1ccc(F)cc1 | -1% | u | -2% | u | -10% | u
O=C(Nc1ncc(S(=O)(=O)c2ccc([N+](=O)[O-])cc2)s1)c1cccnc1 | -20% | -29% | -29% | 50µM* | 0% | -23%
Cc1ccc(-c2csc(=Nc3ccc(F)cc3)n2Cc2ccc3c(c2)OCO3)cc1C | -17% | 4.5µM* | x | 14µM* | u | 50µM*
COc1ccccc1CNC(=O)c1c(O)nc2c(C)cccn2c1=O | 0% | -1% | x | -1%[59 µM] | -7% | -17%
CN(C)c1ccc(/C=N/n2c(-c3cccnc3)n[nH]c2=S)cc1 | -9% | u | -4% | 3.2µM* | 7% | 5µM*
S=c1nc2ccccc2c2nc(-c3ccccc3Br)[nH]n12 | -5% | 11% | -17% | 10%[0.501 µM] | 17% | -8%
Cc1n[nH]c(C)c1Sc1ccccc1[N+](=O)[O-] | 2% | u | -2% | -27% | -17% | -34%
CCCCC[C@@H](O)c1cc2ccccc2c(=O)o1 | 7% | x | -13% | x | 42% | -20%
O=C1ON=C(c2ccccc2)/C1=C/c1ccc(O)c(O)c1 | 45µM* | 28µM* | u | 25µM* | 8.9µM* | 14µM*
Cc1nn(CC(=O)NCc2cccs2)c(=O)c2nn(-c3ccccc3)c(C)c12 | 1% | -23% | -10% | 3% | 36% | -5%
COc1ccc(CNCc2ccco2)cc1OCc1ccccc1 | 8% | 79µM* | -8% | 13µM* | u | 13µM*
CC(=O)[C@@H]1[C@@H](C(=O)c2ccccc2)[C@]2(C(=O)Nc3ccccc32)[C@H]2C=Cc3cc(F)ccc3N12 | -14% | u | -29% | 8.9µM* | -31% | -36%
